Source: PubChem (National Center for Advancing Translational Sciences (NCATS))
Only some compounds are listed: those with a hit (about 11% of all), similar ones and a draw of the others.
ALDH1A1 block: inhibitors of human aldehyde dehydrogenase 1A1. actives 7.3% (n = 220,000). Purified ALDH1A1, NADH fluorescence, propionaldehyde substrate. Potency, µM (doses to about 75.3 µM), actives largely listed as inhibitors. AID 1030. P00352; active = well fitted inhibition curve with a large enough effect, not every such curve was filed as active; inconclusive = small, poorly fitted or top-dose-only effect, or another doubt; inactive = no such curve, though single readings can be large or run the other way
IMPase Li inh: membrane-permeable IMPase blocker, potentiated with lithium | actives 0.35% (n = 210,000) | CHO-M1 cells, IP1 TR-FRET (IP-One), carbachol + lithium | AID 1457 | Potency, µM (top dose mostly 59.4 µM), most hits filed as inhibitors;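 note: IP1 builds up when IMPase is blocked and the TR-FRET signal falls; nearly all actives have a fitted effect of over 50% in size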
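Concentration–response in CHO-M1 cells, lithium-potentiated; 30 min at 37C. IP1 detected by competitive TR-FRET after 10 min lysis at RT. Hill-fitted AC50.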
NPSR antag: neuropeptide S receptor (human) antagonism, cAMP; AID 1461; CHO-NPSR cells, cAMP TR-FRET, antagonist mode; Potency, µM (highest dose often 38.3 µM), most hits filed as inhibitors; actives 1% (n = 220,000); note: nearly all actives have a fitted effect of over 50% in size
IMPase inh: IMPase inhibition in cells | P97697 | CHO-M1 cells, IP1 accumulation, HTRF TR-FRET ratio | inhibition (IP1 accumulation), % at 46.1 µM | 120,000 tested, under 10 active | AID 901; active = well fitted curve in the direction sought with a large enough effect in the signal ratio, not every such curve was filed as active; inconclusive = small, poorly fitted or top-dose-only effect, or a change in a side signal; inactive = no such curve, though single readings can be large or run the other way; the % refers to the signal ratio;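 note: cells stimulated with carbachol in lithium chloride buffer; higher means more IMPase inhibition seen as more IP1 and lower FRET ratio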
Target sequence (P97697 whole entry, looked up): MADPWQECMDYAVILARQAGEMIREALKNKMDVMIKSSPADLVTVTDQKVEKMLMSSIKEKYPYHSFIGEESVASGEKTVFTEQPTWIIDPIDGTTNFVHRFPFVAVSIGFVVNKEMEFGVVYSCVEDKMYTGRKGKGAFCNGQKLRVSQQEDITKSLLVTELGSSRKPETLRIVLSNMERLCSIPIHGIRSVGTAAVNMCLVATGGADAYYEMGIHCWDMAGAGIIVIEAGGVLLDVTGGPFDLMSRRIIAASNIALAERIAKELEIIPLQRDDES
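Cellular IMPase inhibition is scored as a rise in cytosolic IP1, detected by competitive TR-FRET between d2-labelled IP1 and a europium anti-IP1 antibody. M1-expressing CHO cells were stimulated with carbachol for 30 min at 37C, with lithium (50 mM LiCl) present in the buffer.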
HPGD inh: HPGD (human) dehydrogenase inhibition | P15428 | purified HPGD, NADH fluorescence kinetic, PGE2 substrate | Potency, µM, most hits filed as inhibitors | actives 4.3% (n = 150,000) | AID 894; active = well fitted inhibition curve with a large enough effect, not every such curve was filed as active; inconclusive = small, poorly fitted or top-dose-only effect, or another doubt; inactive = no such curve, though single readings can be large or run the other way
Target sequence (P15428 whole entry, looked up): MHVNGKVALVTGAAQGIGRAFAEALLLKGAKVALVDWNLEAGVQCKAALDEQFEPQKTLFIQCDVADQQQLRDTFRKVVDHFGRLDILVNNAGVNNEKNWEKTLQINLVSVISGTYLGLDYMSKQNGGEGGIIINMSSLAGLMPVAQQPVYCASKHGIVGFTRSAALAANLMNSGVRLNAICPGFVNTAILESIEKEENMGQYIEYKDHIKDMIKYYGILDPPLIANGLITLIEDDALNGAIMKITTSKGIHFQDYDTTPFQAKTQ
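20 nM HPGD preincubated 15 min at room temperature with compound in 50 mM Tris-HCl pH 8, 0.01% Tween 20. Started with 1 mM NAD+ and 30 uM prostaglandin E2; NADH fluorescence (360/450 nm) read 5 times over 30-s intervals, last minus first.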
PNC assembly inh: inhibitors of perinucleolar compartment assembly; PC3M PTB-GFP, PNC prevalence imaging, 16 h; active compounds read low; activity change (PNC), negative = inhibition, % at 10 µM; actives 3.1% (n = 140,000); AID 2417;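 active = readout at or below -70, meaning at least 70% loss of cells showing the perinucleolar compartment, a nuclear body marking cancer cells; inconclusive = readout between -30 and a set limit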
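Read-out is percentage of cells bearing a perinucleolar compartment, from automated 20x imaging of fixed, Hoechst-stained PC3M PTB-GFP cells. Cells were seeded 4 h, then exposed 16 h to compound (23 nl of library stock) in duplicate plates.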
Numbers stand for hits; - = inactive; ? = inconclusive; . = no result given; [ ] = dose if it differs, or a comment. Unless noted, calls come from the whole dose curve; as a rule, active = well fitted curve in the direction sought with a large enough effect; inconclusive = small, poorly fitted or top-dose-only effect, or another doubt; inactive = no such curve, though single readings can be large; an effect the other way counts as inactive or inconclusive.

SMILES	ALDH1A1 block	IMPase Li inh	NPSR antag	IMPase inh	HPGD inh	PNC assembly inh
COC(=O)c1cc2ccc(OC)c(OC)c2c(=O)s1	-	-	-	-	-	-
COC(=O)c1ccc(N2NC(=O)/C(=C/c3ccc(-c4ccc(Cl)c(C(=O)O)c4)o3)C2=O)cc1	8.9µM	-	-	.	.	.
COc1ccc2c(c1)O[C@H](c1ccc3c(c1)OCO3)[C@@H](OC(=O)NCCOc1ccccc1)C2=O	?	-	.	.	-	.
NS(=O)(=O)c1ccc(NC(=O)C2COc3ccccc3O2)cc1 (centres undefined)	-	-	-	-	-	-
CC1(C)OC(c2ccccc2)=C/C(=C/C=Nc2ccccc2)O1	4.47µM	-	?	?	-	-
O=c1cc(Nc2ccc3c(c2)OCCO3)[nH]c(=O)n1-c1ccc(Cl)cc1	-	-	-	-	-	-
CC(C)[C@H](NC(N)=O)C(=O)Nc1cccc([N+](=O)[O-])c1	-	-	-	.	.	.
CCN(CC)S(=O)(=O)c1ccc(N2CCCC2)c(NC(=O)c2ccncc2)c1	15.8µM	.	-	.	.	.
CC1(C)OC(=O)C(=CNc2ccc(F)cc2)C(=O)O1	?	-	-[7.67 µM]	-	-	-
O=C(CN1CCCN(S(=O)(=O)c2ccc(F)cc2)CC1)Nc1ccccc1Br	28.2µM	-	-	-	-	-
Cc1ccc(Cn2ccc(NC(=O)c3nn(C)cc3[N+](=O)[O-])n2)cc1	-	-	-	.	-	-
c1ccc(-n2nnnc2SCc2cccc3nsnc23)cc1	14µM	-	-	-	?	-
O=[N+]([O-])c1cc(-c2ccc(C(=S)N3CCOCC3)o2)ccc1Cl	3.98µM	-	-	.	.	.
CS(=O)(=O)N1CCN(c2ccc([N+](=O)[O-])c(NCc3ccccc3)c2)CC1	-	-	-	-	-	-
COC(=O)c1ccc(OCC(=O)c2cccc(OC)c2)cc1	-	-	-	.	-	-
O=C(c1ccco1)N1CCN(C(=O)c2cc(-c3ccccn3)nc3ccccc23)CC1	3.55µM	-	-	-	-	-
COc1ccc(CCNC(=O)c2cc3ccccn3n2)c(OC)c1OC	22µM	-	-	-	?	-
O=C(CSc1ccc2nnc(CCNS(=O)(=O)c3ccccc3)n2n1)Nc1nc2ccccc2s1	25.1µM	-	-	.	-	-
Cn1c(SCC(=O)NC2CCCC2)nnc1-c1ccncc1	-	-	-	.	.	.
CCOC(=O)/C(C#N)=C/c1ccc(OC(=O)c2ccccn2)cc1	8.91µM	-	-	-	-	-
O=C(Nc1ccc2c(c1)OCCO2)C1CCN(c2ncccn2)CC1	-	-	-	.	.	.
c1ccc(CCNc2ncnc3c2cnn3-c2ccccc2)cc1	?	-	?	-	16µM	-
COc1ccc(C2=C/C(=C\c3cccc(OC(C)=O)c3)C(=O)O2)cc1	25µM	-	-	.	-	-
O=C(CCN1Cc2ccccc2C1)c1ccc2c(c1)OCCO2	1.26µM	-	?	-[9.22 µM]	-	-
O=C(CSc1ccccc1[N+](=O)[O-])NC1CCS(=O)(=O)C1 (centres undefined)	-	-	-	.	-	-
SMILES	ALDH1A1 block	IMPase Li inh	NPSR antag	IMPase inh	HPGD inh	PNC assembly inh
Cc1ccc(NC(=O)c2cc(N3C(=O)C4CCCCC4C3=O)ccc2N2CCOCC2)cc1 (centres undefined)	22µM	-	-	.	.	.
Cc1sc2nc(C3CC3)nc(SCC(=O)N3c4ccccc4CC3C)c2c1C (centres undefined)	?	-	?	?	-	-108.0
CCOc1ccc(C(=O)CN2CCN(S(=O)(=O)c3ccc(OC)cc3)CC2)cc1	20µM	-	-	-	-	-
Cc1cc(C(=O)CN2C(=O)NC3(CCCCC3C)C2=O)c(C)n1Cc1cccs1 (centres undefined)	?	-	-	.	-	-
CCC(C)C(=O)Nc1nc2c(s1)C(=O)CC(C)(C)C2 (centres undefined)	16µM	-	-	-	-	-119
COc1cc(CNCc2ccncc2)cc(Br)c1OCc1ccccc1F	-	-	?	-	-	-
CCN/N=C(\Cc1nc2ccccc2[nH]1)c1ccccc1	?	-	-	.	.	.
CCCCC(=O)NC(=S)NNS(=O)(=O)c1ccccc1	8.9µM	-	-	-	20µM	-
O=C(CSC1=NCCS1)N1CCN(c2ccccc2)CC1	-	-	-	-	-	-
CCc1ccc(NC(=O)Nc2c(C)n(C)n(-c3ccccc3)c2=O)cc1	-	-	-	.	.	.
